For 95 molecules, AC50 and activity, negative = inhibition results are on record in PubChem BioAssay AID1851 (National Center for Advancing Translational Sciences (NCATS), 2009).

The structures appear in SMILES notation. Values joined by “and” are separate entries in the source; they are usually repeats but may differ in a detail not shown here. Equal values may be shown once. Hit rate of the full screen: of about 16,000 compounds, about 5,800 (36%) were called active. Inconclusive results (about 23%) are left out. The call rests on the fitted dose curve; in most records, active means well fitted curve in the direction sought with a large enough effect; inconclusive means small, poorly fitted or top-dose-only effect, or effect the other way; inactive means no such curve, though single readings can be large or run the other way. Some of the results follow. Some structures have more than one record in an assay (separate samples or runs), and their calls can disagree.
On the % scale 0 is the no-effect control and ±100 the full control effect.

Cytochrome P450 2C19 (Homo sapiens), sequence (P33261 whole entry, looked up): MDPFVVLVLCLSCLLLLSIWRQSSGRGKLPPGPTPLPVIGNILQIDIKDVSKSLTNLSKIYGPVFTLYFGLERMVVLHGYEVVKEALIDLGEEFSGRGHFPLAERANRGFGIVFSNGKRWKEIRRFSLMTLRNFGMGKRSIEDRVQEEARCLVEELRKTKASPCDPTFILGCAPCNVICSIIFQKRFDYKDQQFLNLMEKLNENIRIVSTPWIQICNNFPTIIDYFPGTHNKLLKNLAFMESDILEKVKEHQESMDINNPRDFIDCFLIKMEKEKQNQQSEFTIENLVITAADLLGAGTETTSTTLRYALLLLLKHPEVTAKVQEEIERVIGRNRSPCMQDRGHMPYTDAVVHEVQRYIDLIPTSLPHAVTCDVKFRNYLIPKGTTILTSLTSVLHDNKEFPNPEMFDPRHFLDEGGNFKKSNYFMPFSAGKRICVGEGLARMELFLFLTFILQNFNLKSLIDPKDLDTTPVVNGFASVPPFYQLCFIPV

This assay addresses Cytochrome P450 2C19 (Homo sapiens) (UniProt P33261). The assay can be described thus: Cytochrome panel assay with activity outcomes. Particulars: recombinant CYP, pro-luciferin dealkylation, luminescence, p450-cyp2c19; series mostly up to 57.1 µM.
One may read the AC50 as the concentration at which the activity in the assay is half-maximal. In the case of `COc1ccc(CNc2ncnc3ccc(-c4cccc(C#N)c4)cc23)c(OC)c1`, the AC50 result was “inactive”.

Consider `COc1ccc2c(c1)C(=NN)c1cc(OC)ccc1-2`, for which the concentration at half-maximal activity (AC50) was 8.91 µM (active).

As to `Cc1c(C)n(C(=O)CN2CCC(C)CC2)c2ccccc12`, the AC50 was 3.55 µM (active). For the molecule `Cc1cccc(C)c1OC[C@@H](N)C(C)C`, the AC50 result was “inactive”.

Take `O=C(c1cccc(F)c1)N1CCC2(CCN(Cc3cc(C(F)(F)F)cc(C(F)(F)F)c3)CC2)CC1`: the AC50 result was “inactive”. Take `COC(=O)[C@@]1(Cc2ccccc2)[C@H]2c3cc(C(=O)N(C)C)n(Cc4c(CO)[nH]cc(C)c4=O)c3C[C@H]2CN1C(=O)c1ccccc1`: the half-maximal activity concentration (AC50) is 3.16 µM (active).

For `Nc1nonc1-c1noc(CCCN2C(=O)c3ccccc3C2=O)n1`, the half-maximal activity concentration (AC50) was 3.98 µM (active). Consider `COc1ccc(Oc2ncc3nc(-c4ccc(F)cc4)c(=O)n(Cc4cccs4)c3n2)cc1`, for which the AC50 result is “inactive”. On to `C/C(C[n+]1ccccc1)=N\N=C(N)N`, for which the activity, negative = inhibition is 40.3% [at 11.4 µM] (inactive). For `Nc1nc2c(ncn2[C@@H]2C=C[C@@H](CO)C2)c(=O)[nH]1`, the activity, negative = inhibition is -3.48% [at 11.4 µM] (inactive). On to `CS(=O)(=O)Nc1cccc(-c2ccc3ncnc(NCc4cccs4)c3c2)c1`, for which the AC50 is 15.8 µM (active).

In the case of `Cc1ccccc1S(=O)(=O)O[C@@H]1NS(=O)(=O)c2ccccc21`, the activity, negative = inhibition was 24% [at 11.4 µM] (inactive). For `COc1ccc(NC(=O)Cn2cccc2)c(OC)c1`, the AC50 was 2.24 µM (active).

Turning to `Clc1ccc(-c2nnc(-c3ccco3)o2)cc1`, the AC50 is 20 µM (active). Take `Cc1cccc(Nc2cc(Cl)nc(SCC(=O)O)n2)c1C`: the AC50 entry is “inactive”.

As to `Cc1cc(Cn2cnc3c2C[C@@H](C(=O)O)N(C(=O)C(c2ccccc2)c2ccccc2)C3)ccc1N(C)C`, the AC50 is 1.58 µM (active). On to `COC(=O)c1sccc1NC(=O)CSc1cc(Cl)ccc1Cl`, for which the AC50 was 2.82 µM (active).

On to `CCC#CCOCC(=O)Nc1ccccc1`, for which the AC50 result is “inactive”. As to `CCOc1ccc(/C(O)=C2/C(=O)C(=O)N(CC3CCCO3)C2c2ccc(C)o2)cc1` (stereo not given), the AC50 result is “inactive”. Consider `CSc1nsc(SC)c1NC(=O)Nc1ccccn1`, for which the half-maximal activity concentration (AC50) was 7.94 µM (active). For `COc1ccc2c(Cl)c(C(=O)NCCCn3ccnc3)sc2c1Cl`, the half-maximal activity concentration (AC50) was 0.794 µM (active).

Turning to `COc1ccc(C2=C(C#N)C(=O)OC2)cc1`, the AC50 entry is “inactive”.

For `CC(=O)OC[C@H]1O[C@@H](O/N=C(\C)CCN2CCCCc3nc(C)c(C)cc32)[C@H](OC(C)=O)[C@@H](OC(C)=O)[C@H]1OC(C)=O`, the activity, negative = inhibition is -0.342% [at 11.4 µM] (inactive).

As for `COc1ccc(N2C(=O)CC(S/C(N)=N/N=C(\C)c3cccs3)C2=O)cc1` (stereo not given), the AC50 is 7.08 µM (active). As for `CCN1C(=O)/C(=C/C=C2/SCCN2C)SC1=S`, the AC50 was 14.1 µM (active).

As to `N[C@@](CC(=O)O)(Cc1ccccc1)C(=O)O`, the activity, negative = inhibition is 22.4% [at 11.4 µM] (inactive).

On to `O=C(O)c1cccc(CN2CCCCC2)c1`, for which the activity, negative = inhibition was 9.75% [at 11.4 µM] (inactive).

In the case of `C/C(=N\[N+](C)(C)C)c1ccc(C)c(C)c1`, the activity, negative = inhibition is 17.4% [at 11.4 µM] (inactive). As for `CCOC(=O)c1c(-c2ccccc2)nc2c(C)cccn12`, the AC50 was 15.8 µM (active).

As to `CCOC(=S)NC(=O)c1sc2ccccc2c1Cl`, the AC50 is 3.16 µM (active). Consider `COC(=O)N1CCC2(CCN(Cc3nccs3)CC2)CC1`, for which the AC50 result was “inactive”.

Regarding `Nc1c(OCC(=O)O)ccc2cc(S(=O)(=O)O)ccc12`, the activity, negative = inhibition was -19.3% [at 11.4 µM] (inactive). Consider `c1cnc(N2CCN(Cc3ccc4c(c3)OCO4)CC2)nc1`, for which the half-maximal activity concentration (AC50) was 2 µM (active) and 631 nM (active) and inactive. On to `COc1ccccc1NS(=O)(=O)c1cccc(C(=O)OCC(=O)Nc2cc(C)on2)c1`, for which the AC50 is 7.94 µM (active). In the case of `CCCn1nnc(NC(=O)c2ccc(-c3cccc(Cl)c3)o2)n1`, the AC50 was 20 µM (active). On the same count and under the same terms, to `O=C(c1ccncc1)N1CCC2(CC1)CN(c1ncccn1)C2` belongs “inactive”; to `O=C(NCc1ccccc1)c1ccc(Cl)cc1[N+](=O)[O-]`, 11.2 µM (active); to `Fc1ccc(CN(C2=NCCN2)c2c(Cl)cccc2Cl)cc1`, “inactive”. For `O=C1CN=C(Nc2ccccc2)N1Cc1cccs1`, the AC50 was 14.1 µM (active). The same measure, in the same setting: to `COc1ccccc1N1CCN(CCCCNC(=O)c2ccc3ccccc3c2)CC1` belongs “inactive”; to `Cc1ccc(C)c(Cn2cnc3c(cnn3C(C)(C)C)c2=O)c1`, 0.398 µM (active); to `COCCn1c(=O)c(-c2ccc(Cl)cc2)nc2cnc(Nc3ccccc3)nc21`, “inactive”. As for `Cc1ccccc1NC(=O)CN1CCC(n2nnc3ccccc32)CC1`, the AC50 is 17.8 µM (active). Regarding `O=C(c1ccco1)N1CCC2(CCN(Cc3ccncc3)CC2)CC1`, the AC50 entry was “inactive”. In the case of `O=C1C(=O)N(Cc2ccc(Cl)c(Cl)c2)c2ccccc21`, the AC50 result was “inactive”.

Take `COc1cc(NC(=O)c2ccccc2Cl)ccc1NC(=O)c1ccco1`: the AC50 is 8.91 µM (active). With `O=C(NCc1ccc2c(c1)OCO2)C1CC(c2cccc(Br)c2)=NO1` (stereo not given), the AC50 is 11.2 µM (active).

In the case of `CN1CC[C@@]2(CCN3CCc4c(oc5ccccc45)[C@@H]3C2)N(C)C1=O`, the AC50 result was “inactive”. On the same count and under the same terms, to `Cc1ccc(C)c2sc(NC(=O)c3ccc(N4CCCCC4)c([N+](=O)[O-])c3)nc12` belongs 2.82 µM (active); to `COc1ccc(/C=N/NC(=O)c2cccc([N+](=O)[O-])c2)cc1OS(=O)(=O)c1ccc(C)cc1`, 3.16 µM (active); to `FC(F)(F)c1cnc(/C=C/Nc2ccccc2Cl)c(Cl)c1`, “inactive”. Take `CC(C)CCn1nnnc1C(c1ccc(F)cc1)N1CCN(C(=O)c2ccco2)CC1` (stereo not given): the AC50 was 4.47 µM (active). As to `CS(=O)(=O)Nc1cccc(-c2ccc3ncnc(NC4CCNCC4)c3c2)c1`, the AC50 entry was “inactive”.

For the molecule `CCn1cc(C(=O)O)c(=O)c2cc3c(cc21)OCO3`, the AC50 entry was “inactive”. For the molecule `Cc1ccnc(NS(=O)(=O)c2ccc(N=[N+]=[N-])cc2)n1`, the activity, negative = inhibition is 39.6% [at 11.4 µM] (inactive). Regarding `COc1ncc2nc(-c3ccc(Cl)cc3)c(=O)n(C[C@H]3CCCO3)c2n1`, the AC50 is 10 µM (active). Turning to `COc1ccc(NC(=O)N2CC[C@@]3(CCCN(C(=O)c4c(C)noc4C)C3)C2)cc1`, the AC50 result was “inactive”. Same read-out and setting: to `O=C1CSC(c2ccccc2F)N1c1cc(Cl)ccc1O` (stereo not given) belongs 0.891 µM (active). For the molecule `CS(=O)(=O)Nc1cccc(-c2ccc3ncnc(NCCN4CCOCC4)c3c2)c1`, the AC50 entry was “inactive”. Turning to `COc1ccccc1C(=O)NN1C(=O)C2C3C=CC(O3)C2C1=O` (stereo not given), the AC50 entry was “inactive”. With `O=C(CSc1ccc(C(F)(F)F)cc1[N+](=O)[O-])Nc1ccccc1`, the AC50 was 0.891 µM (active). Regarding `CCn1c(SCC(=O)c2ccc3ccccc3c2)nnc1-c1cccs1`, the AC50 was 0.708 µM (active).

Regarding `O=C(CCc1ccccc1)NNC(=O)C1CCCCC1`, the AC50 was 25.1 µM (active).

For the molecule `COC(=O)[C@@H]1O[C@@H](SCCN)[C@@H](O)[C@H](O)[C@H]1O`, the activity, negative = inhibition is 31.9% [at 11.4 µM] (inactive). Regarding `COc1ccc2oc(=O)c(NC(=O)C3CCCCC3)cc2c1`, the AC50 entry is “inactive”. In the case of `CCOC(=O)COc1cc(OCC(=O)OCC)c2c(=O)cc(-c3ccccc3)oc2c1`, the AC50 is 14.1 µM (active). With `O=C(CCN1C(=O)c2ccccc2C1=O)NC(=S)Nc1cccc(Cl)c1`, the AC50 is 4.47 µM (active). As to `CCCCN(c1ccccc1)c1ncnc2c1cnn2C`, the activity, negative = inhibition was -9.3% [at 11.4 µM] (inactive). `CCOC(=O)C1C(=O)C=C(c2ccc(C)cc2)CC1c1ccco1` (stereo not given): the AC50 is 3.98 µM (active). Regarding `O=C(NCc1ccccc1)c1onc(CSc2ccc(F)cc2)c1C(=O)NCCCN1CCOCC1`, the AC50 is 12.6 µM (active). On the same count and under the same terms, to `C=CCSc1nc(C)cc(/C=C\c2ccccc2)c1C#N` belongs 5.62 µM (active); to `O=C(O)CCCCCCCC(=O)O`, “inactive”.

With `COC(=O)[C@H](N)Cc1ccc(Cl)cc1`, the AC50 result was “inactive”. For the molecule `CCC(C(=O)N1CCOCC1)n1c(C(=O)OC)cc2occc21` (stereo not given), the AC50 is 5.01 µM (active). For `O=C(Nc1ccc(Cl)c(C(F)(F)F)c1)C1CCCN(S(=O)(=O)c2cnc[nH]2)C1` (stereo not given), the AC50 was 0.562 µM (active). Consider `O=[N+]([O-])c1cccnc1N1CCOCC1`, for which the AC50 result is “inactive”. On to `CCN1CCc2nc(NC(=O)CC(c3ccccc3)c3ccccc3)sc2C1`, for which the half-maximal activity concentration (AC50) was 8.91 µM (active).

Turning to `Cc1cc(C)cc(-n2c(C)cc(C=C(C#N)C#N)c2C)c1`, the AC50 is 5.62 µM (active). In the case of `Cc1cnc(CNc2ccnc(-c3ccccc3C)n2)cn1`, the AC50 result is “inactive”.

With `Cc1ccccc1-c1cncnc1NC1CCNCC1`, the AC50 entry was “inactive”.

`CCN(CC)CCNC(=O)c1cc(Cl)c(N)cc1OC`: the AC50 result is “inactive”. With `N=C(N)SCc1cccc(-c2nc3ccccc3c(=O)o2)c1`, the activity, negative = inhibition was 16.9% [at 11.4 µM] (inactive). Take `Cc1ccc(-n2ccc(=O)c(-c3ccnc(SCc4cccc(Cl)c4)n3)n2)cc1`: the AC50 is 3.55 µM (active). Same read-out and setting: to `COC(=O)N1CCC[C@@]2(CCN(C(=O)Nc3cccc(C#N)c3)C2)C1` belongs “inactive”. Regarding `CS(=O)(=O)N1CCC2(CCCN(c3ncccn3)C2)CC1`, the AC50 result is “inactive”. For the molecule `CCOC(=O)c1c(NC(=O)/C=C/c2ccc3c(c2)OCO3)sc(C)c1CC`, the half-maximal activity concentration (AC50) is 5.01 µM (active). For the molecule `Nc1cc(=O)[nH]c(N)n1`, the AC50 entry is “inactive”. On the same count and under the same terms, to `CC(C)(C)C(=O)NNC(=O)CCCOc1ccc(Cl)cc1Cl` belongs 11.2 µM (active); to `COc1ccc(NC(=O)C2CCN(C(=O)c3cccs3)CC2)c(OC)c1`, “inactive”; to `CS[C@]12C(=O)C[C@]3(C)[C@@H](CC[C@@]3(O)C(=O)CO)[C@@H]1CCC1=CC(=O)CC[C@]12C`, 3.16 µM (active). On to `CNC(=O)Oc1ccc2c(c1)[C@@]1(C)CCN(C)[C@@H]1N2C`, for which the AC50 entry is “inactive”. Consider `C[C@H]1C[C@H]2[C@H]3CCC4=CC(=O)C=C[C@@]4(C)[C@]3(F)[C@H](O)C[C@]2(C)[C@@]1(O)C(=O)COP(=O)(O)O`, for which the activity, negative = inhibition was 18.4% [at 11.4 µM] (inactive). In the case of `CC(=O)Nc1ccc(S(=O)(=O)NC2(C(F)(F)F)NC(=O)N(c3ccc(Cl)cc3)C2=O)cc1` (stereo not given), the AC50 entry is “inactive”.

For `Cn1cc(-c2nc3cnc(Oc4ccccc4)nc3n(CCC#N)c2=O)c2ccccc21`, the AC50 entry was “inactive”.

For `COc1ccc(Cc2ccccc2C(=O)O)c2ccccc12`, the activity, negative = inhibition is 12.2% [at 11.4 µM] (inactive).
